Source: the supplement of paper PMC4466140

B1: unnamed (peptide)
chain: RSLRKRPTSPSISGS

Each binder was assayed against AgAbp1 (assay: SPOT peptide array binding signal intensity (averaged, normalized) (arbitrary units (background-subtracted, floor 0; scale differs between SH3 domains)); higher = stronger binding of the SH3 domain to the peptide).
How it was run: (§1)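 Binding signal refers to normalized, background-subtracted spot intensity averaged over replicates, expressed in arbitrary units that differ between domains. GST-fused SH3 domains from four yeast species were incubated at 10 μg/ml overnight at 4°C on cellulose membranes of synthetic 15-mer peptides with cysteines replaced by serines. Bound protein was detected with anti-GST antibody, an HRP anti-mouse secondary and luminol, and quantified with Genespotter.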

Binder | SPOT peptide array binding signal intensity
B1 | 197

These binders were tested against AgBbc1 in the same assay as above.
How it was run: as §1

Binder | SPOT peptide array binding signal intensity
B1 | 232

These binders were tested against AgBem1-D1 in the same assay as above.
How it was run: as §1

Binder | SPOT peptide array binding signal intensity
B1 | 118

What follows are binders tested against AgBzz1-D1 in the same assay as above.
How it was run: as §1

Binder | SPOT peptide array binding signal intensity
B1 | 62.5

These binders were tested against AgBzz1-D2 in the same assay as above.
How it was run: as §1

Binder | SPOT peptide array binding signal intensity
B1 | 63

Each binder was assayed against AgCyk3 in the same assay as above.
How it was run: as §1

Binder | SPOT peptide array binding signal intensity
B1 | 23

What follows are binders tested against AgFus1 in the same assay as above.
How it was run: as §1

Binder | SPOT peptide array binding signal intensity
B1 | 464

The binders below were run against AgHof1 in the same assay as above.
How it was run: as §1

Binder | SPOT peptide array binding signal intensity
B1 | 77

The binders below were run against AgHse1 in the same assay as above.
How it was run: as §1

Binder | SPOT peptide array binding signal intensity
B1 | 1610

Each binder was assayed against AgLsb1 in the same assay as above.
How it was run: as §1

Binder | SPOT peptide array binding signal intensity
B1 | 7

The binders below were run against AgLsb4 in the same assay as above.
How it was run: as §1

Binder | SPOT peptide array binding signal intensity
B1 | 326

Each binder was assayed against AgMyo5 in the same assay as above.
How it was run: as §1

Binder | SPOT peptide array binding signal intensity
B1 | 1

The binders below were run against AgNbp2 in the same assay as above.
How it was run: as §1

Binder | SPOT peptide array binding signal intensity
B1 | 724

Each binder was assayed against AgRvs167 in the same assay as above.
How it was run: as §1

Binder | SPOT peptide array binding signal intensity
B1 | 9.67

The binders below were run against AgSho1 in the same assay as above.
How it was run: as §1

Binder | SPOT peptide array binding signal intensity
B1 | 80.5

Each binder was assayed against AgSla1-D1-D2 in the same assay as above.
How it was run: as §1

Binder | SPOT peptide array binding signal intensity
B1 | 698

What follows are binders tested against AgSla1-D3 in the same assay as above.
How it was run: as §1

Binder | SPOT peptide array binding signal intensity
B1 | 3.5

These binders were tested against CaAbp1-D1 in the same assay as above.
How it was run: as §1

Binder | SPOT peptide array binding signal intensity
B1 | 1720

These binders were tested against CaAbp1-D2 in the same assay as above.
How it was run: as §1

Binder | SPOT peptide array binding signal intensity
B1 | 1730

The binders below were run against CaBbc1 in the same assay as above.
How it was run: as §1

Binder | SPOT peptide array binding signal intensity
B1 | 522

Each binder was assayed against CaBem1-D1 in the same assay as above.
How it was run: as §1

Binder | SPOT peptide array binding signal intensity
B1 | 57.5

The binders below were run against CaBzz1-D1 in the same assay as above.
How it was run: as §1

Binder | SPOT peptide array binding signal intensity
B1 | 86

The binders below were run against CaBzz1-D2 in the same assay as above.
How it was run: as §1

Binder | SPOT peptide array binding signal intensity
B1 | 94.5

The binders below were run against CaCyk3 in the same assay as above.
How it was run: as §1

Binder | SPOT peptide array binding signal intensity
B1 | 201

What follows are binders tested against CaFus1 in the same assay as above.
How it was run: as §1

Binder | SPOT peptide array binding signal intensity
B1 | 985

Each binder was assayed against CaHof1 in the same assay as above.
How it was run: as §1

Binder | SPOT peptide array binding signal intensity
B1 | 0.75

The binders below were run against CaHse1 in the same assay as above.
How it was run: as §1

Binder | SPOT peptide array binding signal intensity
B1 | 204

These binders were tested against CaLsb1 in the same assay as above.
How it was run: as §1

Binder | SPOT peptide array binding signal intensity
B1 | ≤ 0

The binders below were run against CaLsb4 in the same assay as above.
How it was run: as §1

Binder | SPOT peptide array binding signal intensity
B1 | 338

These binders were tested against CaMyo5 in the same assay as above.
How it was run: as §1

Binder | SPOT peptide array binding signal intensity
B1 | 6

The binders below were run against CaNbp2 in the same assay as above.
How it was run: as §1

Binder | SPOT peptide array binding signal intensity
B1 | 1160

The binders below were run against CaRvs167 in the same assay as above.
How it was run: as §1

Binder | SPOT peptide array binding signal intensity
B1 | 27.5

Each binder was assayed against CaRvs167-3 in the same assay as above.
How it was run: as §1

Binder | SPOT peptide array binding signal intensity
B1 | 210

The binders below were run against CaSho1 in the same assay as above.
How it was run: as §1

Binder | SPOT peptide array binding signal intensity
B1 | 972

These binders were tested against CaSla1-D1-D2 in the same assay as above.
How it was run: as §1

Binder | SPOT peptide array binding signal intensity
B1 | 226

What follows are binders tested against CaSla1-D3 in the same assay as above.
How it was run: as §1

Binder | SPOT peptide array binding signal intensity
B1 | 1.5

The binders below were run against ScAbp1 in the same assay as above.
How it was run: as §1

Binder | SPOT peptide array binding signal intensity
B1 | 65

What follows are binders tested against ScBbc1 in the same assay as above.
How it was run: as §1

Binder | SPOT peptide array binding signal intensity
B1 | 94

The binders below were run against ScBem1-D1 in the same assay as above.
How it was run: as §1

Binder | SPOT peptide array binding signal intensity
B1 | 50.5

What follows are binders tested against ScBzz1-D1 in the same assay as above.
How it was run: as §1

Binder | SPOT peptide array binding signal intensity
B1 | 26.5

These binders were tested against ScBzz1-D2 in the same assay as above.
How it was run: as §1

Binder | SPOT peptide array binding signal intensity
B1 | 28

Each binder was assayed against ScCyk3 in the same assay as above.
How it was run: as §1

Binder | SPOT peptide array binding signal intensity
B1 | 294

These binders were tested against ScFus1 in the same assay as above.
How it was run: as §1

Binder | SPOT peptide array binding signal intensity
B1 | 488

What follows are binders tested against ScHof1 in the same assay as above.
How it was run: as §1

Binder | SPOT peptide array binding signal intensity
B1 | 1

Each binder was assayed against ScHse1 in the same assay as above.
How it was run: as §1

Binder | SPOT peptide array binding signal intensity
B1 | 1770

Each binder was assayed against ScLsb1 in the same assay as above.
How it was run: as §1

Binder | SPOT peptide array binding signal intensity
B1 | 54

What follows are binders tested against ScLsb2 in the same assay as above.
How it was run: as §1

Binder | SPOT peptide array binding signal intensity
B1 | 20

These binders were tested against ScLsb3 in the same assay as above.
How it was run: as §1

Binder | SPOT peptide array binding signal intensity
B1 | 1330

What follows are binders tested against ScLsb4 in the same assay as above.
How it was run: as §1

Binder | SPOT peptide array binding signal intensity
B1 | 27.5

These binders were tested against ScMyo3 in the same assay as above.
How it was run: as §1

Binder | SPOT peptide array binding signal intensity
B1 | 11

Each binder was assayed against ScMyo5 in the same assay as above.
How it was run: as §1

Binder | SPOT peptide array binding signal intensity
B1 | 3

Each binder was assayed against ScNbp2 in the same assay as above.
How it was run: as §1

Binder | SPOT peptide array binding signal intensity
B1 | 1530

The binders below were run against ScPex13 in the same assay as above.
How it was run: as §1

Binder | SPOT peptide array binding signal intensity
B1 | 3

Each binder was assayed against ScRvs167 in the same assay as above.
How it was run: as §1

Binder | SPOT peptide array binding signal intensity
B1 | 75.5

What follows are binders tested against ScSho1 in the same assay as above.
How it was run: as §1

Binder | SPOT peptide array binding signal intensity
B1 | 959

Each binder was assayed against ScSla1-D1-D2 in the same assay as above.
How it was run: as §1

Binder | SPOT peptide array binding signal intensity
B1 | 607

These binders were tested against ScSla1-D3 in the same assay as above.
How it was run: as §1

Binder | SPOT peptide array binding signal intensity
B1 | 30

Each binder was assayed against SpAbp1-D1 in the same assay as above.
How it was run: as §1

Binder | SPOT peptide array binding signal intensity
B1 | 477

The binders below were run against SpBbc1 in the same assay as above.
How it was run: as §1

Binder | SPOT peptide array binding signal intensity
B1 | 8

The binders below were run against SpBzz1-D1 in the same assay as above.
How it was run: as §1

Binder | SPOT peptide array binding signal intensity
B1 | 249

These binders were tested against SpBzz1-D2 in the same assay as above.
How it was run: as §1

Binder | SPOT peptide array binding signal intensity
B1 | 0.75

The binders below were run against SpCyk3 in the same assay as above.
How it was run: as §1

Binder | SPOT peptide array binding signal intensity
B1 | 13.5

These binders were tested against SpHof1 in the same assay as above.
How it was run: as §1

Binder | SPOT peptide array binding signal intensity
B1 | 428

Each binder was assayed against SpHof1-2 in the same assay as above.
How it was run: as §1

Binder | SPOT peptide array binding signal intensity
B1 | 43.8

What follows are binders tested against SpHof1-3 in the same assay as above.
How it was run: as §1

Binder | SPOT peptide array binding signal intensity
B1 | 730

The binders below were run against SpHse1 in the same assay as above.
How it was run: as §1

Binder | SPOT peptide array binding signal intensity
B1 | 621

The binders below were run against SpLsb1 in the same assay as above.
How it was run: as §1

Binder | SPOT peptide array binding signal intensity
B1 | 17.8

The binders below were run against SpLsb4 in the same assay as above.
How it was run: as §1

Binder | SPOT peptide array binding signal intensity
B1 | 776

The binders below were run against SpMyo1 in the same assay as above.
How it was run: as §1

Binder | SPOT peptide array binding signal intensity
B1 | 9

Each binder was assayed against SpNbp2 in the same assay as above.
How it was run: as §1

Binder | SPOT peptide array binding signal intensity
B1 | 2180

These binders were tested against SpPex13 in the same assay as above.
How it was run: as §1

Binder | SPOT peptide array binding signal intensity
B1 | 7

The binders below were run against SpRvs167 in the same assay as above.
How it was run: as §1

Binder | SPOT peptide array binding signal intensity
B1 | 10.8

These binders were tested against SpSla1-D1-D2 in the same assay as above.
How it was run: as §1

Binder | SPOT peptide array binding signal intensity
B1 | 5

The binders below were run against SpSla1-D3 in the same assay as above.
How it was run: as §1

Binder | SPOT peptide array binding signal intensity
B1 | 8
